# Laboratory results: PubChem BioAssay AID720553 (National Center for Advancing Translational Sciences (NCATS), 2013)
# Hit rate of the full screen: of about 340,000 compounds, about 3,300 (0.97%) were called active. Only a selection was taken, and actives are over-represented in it overall. Values without a mark were called inactive.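 The calls were made as follows: active = maximum activity change below -70%; inconclusive = maximum activity change from -70% to -50%; inactive = maximum activity change above -50%.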
# Test system: Potassium voltage-gated channel subfamily H member 2, brain isoform KCNH2 3.1 (human)
# Experiment: qHTS for Inhibitors of KCHN2 3.1: Mutant qHTS
# Details: U2OS KCNH2 3.1, thallium flux FluxOr; active compounds read low
# In short: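 FluxOr-based Tl+ influx in U2OS cells transduced with KCNH2 3.1 virus; rate constants normalized to DMSO controls.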
# % is scaled to controls: 0 for no effect and ±100 for the full control effect.
row,SMILES,activity change
1,Cc1noc(/C=C/c2ccco2)c1S(=O)(=O)N1CCC(C(=O)N2CCc3ccccc32)CC1,-11.8%
2,Cc1[nH]c2ccccc2c1C(=O)C(=O)NCc1nnnn1-c1cccc(F)c1,-6.04%
3,COc1ccc(CN2CCC(n3nccc3NC(=O)CCCc3ccccc3)CC2)cc1C,-86.2% (active)
4,O=C(NCc1ccccc1CN1CCCC1)c1cccc(S(=O)(=O)Nc2ccc(F)cc2)c1,-81.1% (active)
5,O=C(NCCc1ccccc1)/C(=C\c1ccc([N+](=O)[O-])cc1)NC(=O)c1ccccc1,-33.9%
6,Cc1cccc(N(CC(=O)N2CCCC2)S(C)(=O)=O)c1C,-8.33%
7,COc1ccc(NC(=O)CCCOc2ccc(C(C)=O)cc2)cc1S(=O)(=O)N1CCCCC1,6.94%
8,Cc1ccc([C@@H]2CC=C(C(=O)O)[C@H](c3cccc(Cl)c3)N2S(=O)(=O)c2ccc(C)cc2)cc1,-83.7% (active)
9,CN(c1ccccc1)S(=O)(=O)c1ccc(C(=O)NCc2cccnc2)cc1,-7.84%
10,Cc1sc2nc(-c3ccccc3F)oc(=O)c2c1C,9.16%
11,CCOC(=O)c1cc(-c2sc(NC(=O)c3ccccc3)nc2C)n(Cc2ccccc2)n1,-4.02%
12,COc1ncnc2c1ncn2CCCNCCN1CCOCC1,7.59%
13,O=C(C1CCCO1)N1CCN(C(=O)C23CC4CC(CC(C4)C2)C3)CC1 (stereo unspecified),3.39%
14,COCCCn1c(=O)/c(=C/c2ccccc2OC(C)C)s/c1=C(\C#N)C(=O)Nc1ccc(C(=O)O)cc1,1.1%
15,Cc1onc(-c2ccccc2)c1-c1nnc(COC(=O)c2ccc(N(C)C)cc2)o1,-2.8%
16,Cn1c(=O)c(=O)n(C)c2cc(S(=O)(=O)CCC(=O)N3CCCCC3)ccc21,-86.6% (active)
17,CCOC(=O)c1cccc(NS(=O)(=O)c2c(C(=O)N3CCCCCC3)c(C)n(C)c2C)c1,0.277%
18,COc1ccc(C2=NS(=O)(=O)N(C)C(C(=O)NC(C)c3ccccc3)=C2)cc1 (stereo unspecified),-85% (active)
19,COCCNC(=O)c1ccc(N2CCC3(CC2)OCCO3)c([N+](=O)[O-])c1,1.85%
20,CNC(=O)CSc1nnc(CCc2ccccc2)n1-c1ccccc1,-7.79%
21,COc1ccc(-n2cc(CN(C)Cc3n[nH]c(=O)[nH]3)c(-c3cccc(F)c3)n2)cc1,-14.7%

row,SMILES,activity change
1,COc1cc(-c2noc(C3CCCN(S(=O)(=O)c4cccc(Cl)c4)C3)n2)cc(OC)c1OC (stereo unspecified),-93.6% (active)
2,COc1cc2nnn(-c3ccncc3)c2cc1OC,-4.09%
3,Cc1ccc(C)c(NC(=O)c2ccc3nccnc3c2)c1,5.85%
4,Cc1ccc(S(=O)(=O)N2[C@@H](c3cccc(Cl)c3)C(C(=O)O)=CC[C@H]2c2ccc(Cl)c(Cl)c2)cc1,-2.17%
5,CCOc1ccc(-c2nc(N)ncc2-c2ccccc2OC)c(O)c1,-18.2%
6,Cc1ccc(C(=O)N[C@H](C(=O)N2CCN(c3ncccn3)CC2)C(C)C)cc1,5.87%
7,O=S(=O)(c1cccs1)N1CCN(Cc2ccccc2)CC1,-4.85%
8,CCN=C1S/C(=C\c2cc(Br)ccc2OCC(=O)OCC)C(=O)N1CC,-71.6% (active)
9,CCOC(=O)C1CCCN(S(=O)(=O)c2ccc(-n3cnnn3)c(C)c2)C1 (stereo unspecified),10.1%
10,O=C(NCc1ccccc1)C1CNCC(C(=O)NCc2ccccc2)C1 (stereo unspecified),-3.07%
11,Nc1nnc(SCC(=O)NCC(=O)Nc2ccc(F)c(F)c2F)s1,-119% (active)
12,CN1CCn2cnc(C(=O)NCC(=O)OC(C)(C)C)c2C1=O,8.04%
13,COc1cc(CN2CCC(n3nccc3NC(=O)CCCc3ccccc3)CC2)ccc1O,-32.8%
14,Cc1cc(Nc2ccc(C)c(C)c2)n2ncnc2n1,30.4%
15,Cc1ccc(-n2c(SCC(=O)NCCC3=CCCCC3)nc3n[nH]c(C)c3c2=N)cc1Cl,-4.71%
16,O=C(c1ncn2c1c(=O)[nH]c1ccccc12)N1CCc2ccccc2C1,-7.26%
17,C[C@H]1CN([C@@H](C)CO)C(=O)c2cc(-c3ccccc3F)cnc2O[C@H]1CN(C)C(=O)C1CCOCC1,-1.4%
18,C[C@H]1CN([C@@H](C)CO)C(=O)CCCn2nncc2CO[C@@H]1CN(C)S(=O)(=O)c1cccc(C#N)c1,-3.59%
19,C[C@H]1CN([C@@H](C)CO)C(=O)CCCn2cc(nn2)CO[C@@H]1CN(C)S(=O)(=O)c1ccc(-n2cccn2)cc1,5.9%
20,Cc1csc(SCC(=O)Nc2ccc(C)c(S(=O)(=O)N(C)C)c2)n1,-4.71%
